Compounds without any hit were thinned out: in the full panel of roughly 83,000, 20% have a hit.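 A percent growth of 40 corresponds to 60% growth inhibition; 0 means no net growth; -100 means all cells died. Active threshold: below 10.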 Unmarked numbers belong to inactive results. Active and inactive are the calls of the source.

Test systems include HCT-15 colon; HT29 colon; SNB-75 CNS; SNB-19 CNS; U251 CNS; PC-3 prostate; SK-MEL-5 melanoma; UACC-62 melanoma; LOX IMVI melanoma; SK-MEL-28 melanoma; SK-MEL-2 melanoma; EKVX NSCLC; UO-31 renal; TK-10 renal; ACHN renal; CAKI-1 renal; CCRF-CEM leukemia; MOLT-4 leukemia; SN12C renal; A498 renal.
Holding throughout (assay): NCI-60 one-dose screen, 48 h (100 = growth as untreated, 0 = no growth, -100 = all killed)
Conditions in all cases: 10 µM unless noted

In the case of `NS(=O)(=O)Oc1ccc(NC(=O)C23CC4CC(CC(C4)C2)C3)cc1Cl`, the growth in the assay on HCT-15 colon was 101%; in the assay with HT29 colon, 103%; in the assay with SNB-75 CNS, 84.3%; with SNB-19 CNS, 90.9%; with U251 CNS it was 96%; in the assay with PC-3 prostate, 94.5%. The growth in the assay with SK-MEL-5 melanoma is 91.1%; in the assay with UACC-62 melanoma, 86.8%; with LOX IMVI melanoma it was 82.9%; with SK-MEL-28 melanoma, 104%; in the assay with SK-MEL-2 melanoma, 99.9%; in the assay on EKVX NSCLC, 93%. Further, the growth in the assay on UO-31 renal was 63.4%; in the assay with TK-10 renal it was 100%; with ACHN renal, 96.1%; in the assay on CAKI-1 renal, 89%; in the assay on CCRF-CEM leukemia, 73.6%; in the assay with MOLT-4 leukemia, 82.3%.
As to `NC(N)=N/N=C/CO`, the growth in the assay with HCT-15 colon is 106%; in the assay on HT29 colon, 98.4%; in the assay on SNB-75 CNS it was 89.9%; in the assay on SNB-19 CNS, 111%; in the assay on U251 CNS, 105%; with PC-3 prostate, 91.2%. Besides, the growth with SK-MEL-5 melanoma is 102%; in the assay with UACC-62 melanoma, 113%; with LOX IMVI melanoma, 93.1%; in the assay with SK-MEL-28 melanoma, 106%; in the assay on SK-MEL-2 melanoma, 107%; in the assay on SN12C renal, 109%. The growth was 80.9% in the assay on UO-31 renal; 98.7% in the assay on TK-10 renal; 102% with ACHN renal; 99.4% in the assay with CAKI-1 renal; 117% with A498 renal; 93.8% in the assay with CCRF-CEM leukemia. Also, the growth with MOLT-4 leukemia is 95.7%.
In the case of `Oc1[nH]c2ccccc2c1/C=c1/cc2c(c(-c3ccc(F)cc3)n1)=Nc1ccccc1-2`, the growth in the assay on HCT-15 colon was -18.1% (active); with HT29 colon it was -41.7% (active); in the assay on SNB-75 CNS, -2.31% (active); in the assay with SNB-19 CNS it was 25.2%; in the assay on U251 CNS it was -57.8% (active); with PC-3 prostate, -14.8% (active). The growth in the assay with SK-MEL-5 melanoma was -38.9% (active); in the assay with UACC-62 melanoma, -56% (active); in the assay on LOX IMVI melanoma it was -58.1% (active); with SK-MEL-28 melanoma it was -47.3% (active); with SK-MEL-2 melanoma, -3.73% (active); in the assay on EKVX NSCLC it was 38.2%. For the same molecule, the growth in the assay with UO-31 renal is -12.1% (active); in the assay with ACHN renal it was -43.4% (active); in the assay with CAKI-1 renal, 14.8%; in the assay with A498 renal, -4.07% (active); in the assay with MOLT-4 leukemia, -15.6% (active).
`O=C(Nc1cccc2[nH]c(C(F)(F)F)nc12)c1cc(Cl)ccc1Cl`: the growth with HCT-15 colon was 29.2%; with HT29 colon, 52.1%; in the assay on SNB-75 CNS, 75.6%; in the assay on SNB-19 CNS, 32.3%; in the assay on U251 CNS, 15.8%; in the assay on PC-3 prostate, 15.5%. Moreover, the growth was -47.5% (active) in the assay on SK-MEL-5 melanoma; 20.5% in the assay with UACC-62 melanoma; 38.1% in the assay with LOX IMVI melanoma; 44.3% in the assay with SK-MEL-28 melanoma; -4.53% (active) with SK-MEL-2 melanoma; 28.7% in the assay on SN12C renal. Further, the growth in the assay on UO-31 renal is -3.23% (active); in the assay on TK-10 renal it was 4.93% (active); in the assay on ACHN renal it was 48.1%; in the assay on CAKI-1 renal it was 31.3%; in the assay on A498 renal it was -7.02% (active); in the assay on CCRF-CEM leukemia, 22.7%. For the same molecule, in the assay with MOLT-4 leukemia, the growth is 17.9%.
Regarding `Cc1nc(C)c(-c2nn3c(-c4cccc(F)c4)nnc3s2)s1`, the growth was 101% in the assay with HCT-15 colon; 86.6% in the assay on HT29 colon; 113% with SNB-75 CNS; 93.6% with SNB-19 CNS; 93.5% with U251 CNS; 89.3% with PC-3 prostate. Moreover, the growth in the assay with SK-MEL-5 melanoma is 92.8%; in the assay on UACC-62 melanoma, 96%; in the assay with LOX IMVI melanoma, 99.9%; in the assay with SK-MEL-28 melanoma it was 119%; with SK-MEL-2 melanoma, 102%; in the assay with SN12C renal it was 97.6%. For the same molecule, the growth in the assay on UO-31 renal was 83.9%; in the assay on TK-10 renal, 77.6%; in the assay with ACHN renal, 117%; in the assay on CAKI-1 renal, 103%; with A498 renal, 67.5%; in the assay with CCRF-CEM leukemia, 90.4%. Further, the growth with MOLT-4 leukemia is 87%.
For the molecule `N=C(N)c1ccc(-c2ccc(-c3ccc(Cl)c(Cl)c3)o2)cc1`, the growth in the assay on HCT-15 colon is -55.7% (active); with HT29 colon it was -20.3% (active); in the assay with SNB-75 CNS, 78.6%; in the assay on SNB-19 CNS, 25.4%; in the assay on U251 CNS, -36.9% (active); with PC-3 prostate, 47.4%. Moreover, the growth in the assay on SK-MEL-5 melanoma is 83.5%; in the assay on UACC-62 melanoma, 93.5%; in the assay with LOX IMVI melanoma, -96% (active); with SK-MEL-28 melanoma it was 59.7%; in the assay on SK-MEL-2 melanoma it was 102%; in the assay with EKVX NSCLC, 69.8%. Also, the growth is -69.1% (active) in the assay with UO-31 renal; 76% in the assay on TK-10 renal; -70.7% (active) in the assay on ACHN renal; 53% in the assay with CAKI-1 renal; -24.9% (active) in the assay on CCRF-CEM leukemia; -31% (active) with MOLT-4 leukemia.
For `Nc1c(C(=O)c2ccccc2)nnc2ncnn12`, the growth was 111% in the assay on HCT-15 colon; 100% in the assay with HT29 colon; 96.9% in the assay with SNB-75 CNS; 105% in the assay with SNB-19 CNS; 95.8% in the assay with U251 CNS; 97.9% with PC-3 prostate. Moreover, the growth was 98.6% in the assay with SK-MEL-5 melanoma; 99.7% in the assay with UACC-62 melanoma; 101% in the assay with LOX IMVI melanoma; 133% in the assay with SK-MEL-28 melanoma; 92% in the assay on SK-MEL-2 melanoma; 101% in the assay with UO-31 renal. Also, the growth was 96% in the assay with TK-10 renal; 122% in the assay on ACHN renal; 104% in the assay with CAKI-1 renal; 71.2% in the assay on A498 renal; 98.4% in the assay with CCRF-CEM leukemia; 95.8% in the assay on MOLT-4 leukemia.
For `CCOC(=O)c1c(C)nc2c(c1N)/C(=C/c1cc(OC)c(OC)c(OC)c1)C(=O)N2c1ccc(OC)cc1`, the growth in the assay on HCT-15 colon was 31.3%; in the assay with HT29 colon, 26.2%; with SNB-75 CNS it was 73.9%; in the assay on SNB-19 CNS it was 47.9%; in the assay on U251 CNS, 43.6%; with PC-3 prostate, 50.1%. The growth with SK-MEL-5 melanoma is 69.5%; in the assay on UACC-62 melanoma it was 67.3%; in the assay with LOX IMVI melanoma it was 14.6%; in the assay with SK-MEL-28 melanoma, 70.2%; in the assay with SK-MEL-2 melanoma, 67.1%; with EKVX NSCLC, 93.2%. Further, the growth in the assay on UO-31 renal is 55.7%; with TK-10 renal it was 77.4%; in the assay on A498 renal it was 82.2%; in the assay on CCRF-CEM leukemia, 8.45% (active); with MOLT-4 leukemia, 17.6%.
Turning to `Cc1ccc(S(=O)(=O)NN/C(N)=N\S(=O)(=O)c2cc(C)c(Cl)cc2SCc2ccccc2)cc1`, the growth is 109% in the assay on HCT-15 colon; 107% in the assay with HT29 colon; 68.3% in the assay with SNB-75 CNS; 86.9% with SNB-19 CNS; 83.9% in the assay on U251 CNS; 71.6% in the assay with PC-3 prostate. Also, the growth is 104% with SK-MEL-5 melanoma; 84.3% in the assay on UACC-62 melanoma; 92% with LOX IMVI melanoma; 94.3% in the assay on SK-MEL-28 melanoma; 86.9% in the assay with SK-MEL-2 melanoma; 107% with EKVX NSCLC. The growth was 77.9% with UO-31 renal; 93.6% with ACHN renal; 91% with A498 renal; 74.1% in the assay with CCRF-CEM leukemia; 61.3% in the assay on MOLT-4 leukemia.

Source of the values: PubChem BioAssay (NCI).
